Compound activity as filed in PubChem BioAssay.
Hits are enriched below; roughly 2.4% of the tested compounds scored in any of these assays.
D2 antagonist: antagonists of human D2 dopamine receptor | 340,000 compounds, 2% hits | P14416 | HEK293 TREx D2 cells, calcium flux, dopamine EC80 | inhibition, % at 10 µM; in the data active = inhibition above about 30%; inactive = below that, where a call was filed; also: 0% is about no effect
Target sequence (P14416 whole entry, looked up): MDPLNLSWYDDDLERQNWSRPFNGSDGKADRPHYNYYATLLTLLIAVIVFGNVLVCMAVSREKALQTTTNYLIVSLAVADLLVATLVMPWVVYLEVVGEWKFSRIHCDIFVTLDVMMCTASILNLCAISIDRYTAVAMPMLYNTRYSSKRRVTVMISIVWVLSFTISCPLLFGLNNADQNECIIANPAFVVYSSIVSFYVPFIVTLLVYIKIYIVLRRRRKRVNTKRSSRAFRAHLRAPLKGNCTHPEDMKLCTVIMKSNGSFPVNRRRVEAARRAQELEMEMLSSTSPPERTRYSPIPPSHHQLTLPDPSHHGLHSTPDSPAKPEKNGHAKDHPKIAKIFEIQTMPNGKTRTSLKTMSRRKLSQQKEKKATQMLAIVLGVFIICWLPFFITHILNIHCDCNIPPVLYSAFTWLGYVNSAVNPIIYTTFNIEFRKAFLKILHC
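Inhibition of EC80 dopamine-driven calcium flux, recorded kinetically, defines activity here; cells are a tetracycline-induced HEK293 T-REx line expressing force-coupled D2.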
D2 ag-1: agonists of human D2 dopamine receptor (beta-arrestin); activation, % (test concentration not listed); DiscoveRx PathHunter D2 beta-arrestin, luminescence, 90 min; 100% = 57 uM dopamine signal; AID 624465; 360,000 compounds, 0.084% hits; in the data active = activation above about 40%; inconclusive = between about 15% and that limit
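Agonist mode: compounds alone added to overnight-plated D2 PathHunter cells for 90 min at 37 C, with 57 uM final dopamine (EC100) defining full response. Beta-arrestin recruitment detected by chemiluminescent reagent, read after 1 h at ambient temperature.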
D2 PAM-1: positively modulates the human D2 dopamine receptor allosterically; AID 485347; P14416; 340,000 compounds, 0.34% hits; potentiation, % at 10 µM; HEK293 T-REx D2, calcium flux, EC20 dopamine potentiation;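 active = potentiation over 3 SD above the plate norm, cut at about 30% in these data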; also: 0% is about no effect
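Cells plated with tetracycline inducer and held overnight at 30 C; calcium dye loaded 30–90 min at room temperature; baseline taken, compound added and read 180 s; EC20 dopamine then added and read 180 s.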
D2 ag-2: activates the human D2 dopamine receptor; P14416; activation, % at 2 µM; AID 485358; 340,000 compounds, 0.53% hits; HEK293 T-REx D2 cells, calcium flux agonist mode;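 active = activation over 3 SD above normal in the single-dose calcium agonist read, cut at about 30% in these data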; also: 0% is about no effect
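Tetracycline-induced HEK293 Trex cells with D2 receptor force-coupled to calcium signaling, plated overnight at 30 C and loaded with no-wash calcium dye. Calcium flux read kinetically for 180 s after compound addition; responses flag agonists.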
D2 PAM-2: human D2 receptor positive allosteric modulation; P14416; DiscoveRx D2 beta-arrestin cells, luminescence, 90 min; 100% = 57 uM dopamine signal; potentiation, % (test concentration not listed); 360,000 compounds, 0.23% hits; AID 624464; in the data active = potentiation above about 50%; inconclusive = mostly about 30% to 49%
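D2 cells co-treated with compound plus 50 nM dopamine (EC20) for 90 min at 37 deg C to detect potentiation. Beta-arrestin recruitment was read as enzyme-fragment luminescence after 1 h at ambient temperature. Full response was set by 57 uM dopamine.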
D3 arrestin ag: activates human D3 dopamine receptor beta-arrestin recruitment; DiscoveRx D3 beta-arrestin cells, luminescence, 90 min; shares compounds with D2 ag-2; Potency, µM (top dose mostly 76.9 µM), for the others: top-dose activation, actives largely listed as activators; 2,300 compounds, 4% hits;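 also: potency is read from the fitted curve at half-maximal effect; 100% = dopamine control response; nearly all actives have a fitted effect of over 70% in size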
D2 ag-3: D2 receptor agonism, beta-arrestin counterscreen | shares compounds with D2 ag-2 | DiscoveRx PathHunter D2 beta-arrestin, luminescence, 90 min; response scale: percent relative to full dopamine signal | Potency, µM (series often up to 76.9 µM), without a hit: top-dose activation, actives largely listed as activators | 2,300 compounds, 5.9% hits | AID 720507; also: potency is read from the fitted curve at half-maximal effect; % of control where 0% means no effect; nearly all actives have a fitted effect of over 70% in size
* = called active by the depositor; ? = inconclusive; nt = no result given; ! = a repeat was not active. Unless noted, calls follow the shape of the dose curve; as a rule, active = well fitted activation curve with a large enough effect; inconclusive = small, poorly fitted or top-dose-only effect; inactive = flat fitted curve, though single readings scatter.

SMILES | D2 antagonist | D2 ag-1 | D2 PAM-1 | D2 ag-2 | D2 PAM-2 | D3 arrestin ag | D2 ag-3
COC(=O)c1c(C(=O)OC)c2ccccn2c1C(=O)c1ccc([N+](=O)[O-])cc1 | nt | 3 | nt | nt | 21 | nt | nt
O=C(CN1CCN(c2ccc(O)cc2)CC1)Nc1cc(S(=O)(=O)N2CCCC2)ccc1Cl | 44* | 1 | -17 | 54* | -3 | 40µM* | ?
CCCCN(CC)CCCNC(=S)Nc1ccc2nc(N3CCN(C)CC3)cc(C)c2c1 | 40* | 7 | -29 | 71* | -5 | 24% | 21%
COC(=O)c1cccc(-n2cnnn2)c1 | -7 | -4 | -3 | 0 | -14 | nt | nt
Cc1cc(C)n(-c2nc3ccccc3nc2Nc2ccc(Cl)c(Cl)c2)n1 | nt | nt | -5 | 0 | nt | nt | nt
O=C(NCC(c1ccco1)N1CCN(c2ccccc2)CC1)C(=O)NC1CCCC1 (stereo unspecified) | -4 | 7 | -8 | 2 | -3 | 24% | 11%
COc1ccc(C)cc1NC(=O)CCS(=O)(=O)c1cc2c3c(c1)CCN3C(=O)CC2 | nt | nt | 0 | 0 | nt | nt | nt
COc1ccccc1N1CCN(C2CCN(C(=O)c3ccc(F)cc3)CC2)CC1 | 25 | -3 | -20 | 28 | -5 | -17% | 2%
CC12CCC(C(=O)N(CCCCN3CCN(c4ccccn4)CC3)C1=O)C2(C)C (stereo unspecified) | 84* | 73* | -21 | 73* | 57* | ? | 0.071µM*
O=C(c1ccco1)N1CCC(N2CCN(c3ccccc3)CC2)CC1 | 61* | 1 | -21 | 78* | -10 | ? | 29%
Cc1csc(NC(=O)c2cnc3ccccc3n2)n1 | -17 | -2 | 19 | 25 | -2 | -16% | 1%
Cc1ccc(C(=O)CCC(=O)OCC(=O)N2c3ccccc3NC(=O)C2(C)C)cc1 | nt | -1 | nt | nt | -18 | nt | nt
COc1ccc2nc3sc(C(=O)NCCN4CCc5ccccc5C4)cc3cc2c1 | 53* | ? | -34 | 66* | -18 | 23% | ?
CCN1CCN(c2ncnc3scc(-c4ccc(C)cc4)c23)CC1 | 68* | 110* | -27 | 70* | ? | 8% | 2.8µM*
CCOC(=O)N1CCC(NCCNC(=O)c2ccccc2)CC1 | 51* | 7 | -13 | 66*! | -13 | -2% | 7%
Cc1ccc[n+](C(C)C(=O)Nc2ccc([N+](=O)[O-])cc2C)c1 (stereo unspecified) | 21 | -3 | -2 | -3 | -9 | nt | nt
Cc1ccc(S(=O)(=O)c2ccc([N+](=O)[O-])cn2)cc1 | 4 | -7 | 8 | 0 | 24 | nt | nt
CCN(CC)C(=O)COC(=O)C1CCN(S(=O)(=O)c2ccc3c(c2)OCCO3)CC1 | 18 | 6 | 12 | 0 | 0 | 2% | -3%
Cc1oc(-c2ccccc2Cl)nc1CS(=O)CC(=O)N1CCN(c2ccccc2)CC1 (stereo unspecified) | -16 | 3 | -3 | 43* | 15 | 0% | 4%
CC1CN(C(=O)CNC(=O)Cc2cccc3ccccc23)CC(C)O1 (stereo unspecified) | -22 | -2 | -11 | 1 | 0 | 1% | 0%
CCOc1cc(C2CC(=O)Nc3c2c(=O)nc(SCc2cccc(Cl)c2)n3C)ccc1O (stereo unspecified) | nt | nt | 8 | -2 | nt | nt | nt
COc1cccc2c1cc1c(=O)n(CC(=O)N3CCCCCC3)nc(C)n12 | 11 | 14 | -12 | 43* | 8 | ? | ?
COc1ccc(CN2CCN(C(=O)c3ccc(S(=O)(=O)N4CCCCCC4)cc3)CC2)cc1 | nt | -1 | nt | nt | -4 | 6% | 14%
N/C(=N\OC(=O)c1ccc(Br)cc1)c1ccccc1 | -6 | 6 | 2 | 0 | 13 | nt | nt
COc1ccc(NC(=O)C(C)N2CCN(C)CC2)cc1 (stereo unspecified) | -21 | -2 | -29 | 79* | 4 | -2% | -2%
SMILES | D2 antagonist | D2 ag-1 | D2 PAM-1 | D2 ag-2 | D2 PAM-2 | D3 arrestin ag | D2 ag-3
COc1ccc(-c2c(-c3cc(OC)cc(OC)c3)n(C)c3ccc(-c4cccc5[nH]ccc45)cc23)cc1 | 2 | -2 | 16 | 0 | -1 | 0% | 3%
CCc1ccc(CN2CCN(c3ncccn3)CC2)cc1 | 95* | 75* | -19 | 77* | ? | ? | 0.56µM*
O=C(CSc1nnnn1Cc1ccccc1)NCCc1ccccc1 | 32* | -3 | -1 | -2 | 2 | nt | nt
CCC(NC(C)C)C(O)c1ccc(O)c(O)c1 (stereo unspecified) | 24 | -1 | 8 | 13 | 0 | ? | 12%
CCCNC(=O)C(Cc1ccc(Cl)cc1)NC(=O)c1ccc(C#N)cc1 (stereo unspecified) | 2 | -9 | 1 | 0 | -1 | -2% | -4%
CCOC(=O)N1CCC(N2CCN(c3ccccc3)CC2)CC1 | 74* | ? | -11 | 45* | 9 | ? | ?
CCc1ccccc1N1CC(c2nnc(NC(=O)c3ccco3)s2)CC1=O (stereo unspecified) | nt | nt | 9 | nt | nt | nt | nt
Cc1ccc(N(C(=O)c2cccc(C)c2)S(=O)(=O)c2ccc(Cl)cc2)cc1 | nt | nt | -1 | -1 | nt | nt | nt
CCC(NC(C)C)C(O)c1ccc(O)c2[nH]c(=O)ccc12 (stereo unspecified) | -11 | 4 | 0 | 27 | -5 | ? | 21%
CN(C)S(=O)(=O)c1cccc(NC(=S)NNC(=O)c2cc3ccccc3cc2O)c1 | 56* | -7 | -23 | 72* | -6 | -8% | -8%
COCCn1nnnc1CN1CCN(c2cccc(C(F)(F)F)c2)CC1 | 19 | -1 | 5 | 0 | 2 | nt | nt
Cc1ccc(CSCC(=O)N2CCN(Cc3ccc4c(c3)OCO4)CC2)cc1 | 15 | 2 | -13 | 45* | -11 | -11% | 4%
Cc1nc2ccccc2n1CCC(=O)O | 6 | 0 | -1 | 0 | 21 | nt | nt
CN(CC1COCCO1)C(=O)c1cc(COc2c(F)cccc2F)on1 (stereo unspecified) | -6 | -4 | -10 | -1 | -10 | nt | nt
Cc1c(Nc2c3ccccc3nc3ccccc23)c(=O)n(-c2ccccc2)n1C | 1 | 0 | -4 | 0 | 6 | nt | nt
Cc1cc(C)cc(-n2c(SCC(=O)NC3CCCCC3)nc3c([nH]c4ccccc43)c2=O)c1 | nt | nt | -5 | 5 | nt | nt | nt
CN(C)c1ccc(/C=N/N2CCN(c3ccccn3)CC2)cc1 | 16 | ? | -23 | 45* | 21 | 8% | 13%
Cc1ccccc1CN1CCN(S(=O)(=O)c2ccc(F)cc2)CC1 | -18 | -1 | -2 | 1 | -18 | nt | nt
